From PubChem
PTHR1 agonist: qHTS for PTHR1 Agonists: Primary Screen; Parathyroid hormone/parathyroid hormone-related peptide receptor (Homo sapiens), Q03431; HEK293 GP2 PTHR1 cells, GloSensor cAMP luminescence, 1 h; Potency, µM (doses to about 115 µM), for the others: at the highest dose activation, most hits filed as activators; hit rate 0.075% among 410,000; AID 743266, 2014; further: nearly all actives have a fitted effect of over 55% in size
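HEK-293-derived GP2 cells expressing PTHR1 and a GloSensor cAMP reporter, 3,000/well, plated overnight, given luciferin plus IBMX (each 0.5 mM as added) for 1 h at 37 °C, then compound for 1 h at 37 °C. Luminescence was read after 15 min at room temperature.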
GRP78 ERSR act: qHTS for Inducers of the Endoplasmic Reticulum Stress Response (ERSR) in Human Glioma: qHTS. U87-MG GRP78 promoter luciferase reporter, 16 h. Potency, µM, inactives show at the highest dose activation, most hits filed as activators. hit rate 0.02% among 420,000. AID 602332, 2012; further: series mostly up to about 76 µM; % of control where 0% means no effect; nearly all actives have a fitted effect of over 35% in size
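ERSR induction read as luciferase luminescence (Bright-Glo, 10 min at room temperature) in stably transfected human U87-MG glioma cells exposed to compounds for 16 h, using GRP78 as sensor.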
GLS inhibitor: qHTS for Inhibitors of Glutaminase (GLS) | GLS enzymatic activity, qHTS titration | Potency, µM (doses to about 45.5 µM), for inactives: at the top dose activity change, negative = inhibition, most hits filed as inhibitors | hit rate 0.21% among 410,000 | AID 624170, 2012; further: on the % scale 0 is the no-effect control and ±100 the full control effect
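Assay buffer: 45 mM KH2PO4 pH 8.2, 0.02% Tween-20. hKGA acts on L-glutamine (1 mM solution added); product glutamate is reported by an oxidase/peroxidase Amplex Red coupling, with fluorescence taken at baseline and 30 min.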
GLP-1R inv ag: qHTS of GLP-1 Receptor Inverse Agonists (Inhibition Mode); Glucagon-like peptide 1 receptor (Homo sapiens), P43220; HEK293 GLP-1R CRE-luciferase, luminescence, 24 h; GLP-1R form is constitutively active; Potency, µM (doses to about 38.3 µM), for the others: at the highest dose activity change, negative = inhibition, most hits filed as inhibitors; hit rate 1.6% among 410,000; further: on the % scale 0 is the no-effect control and ±100 the full control effect; nearly all actives have a fitted effect of over 55% in size
Target sequence (P43220 whole entry, looked up): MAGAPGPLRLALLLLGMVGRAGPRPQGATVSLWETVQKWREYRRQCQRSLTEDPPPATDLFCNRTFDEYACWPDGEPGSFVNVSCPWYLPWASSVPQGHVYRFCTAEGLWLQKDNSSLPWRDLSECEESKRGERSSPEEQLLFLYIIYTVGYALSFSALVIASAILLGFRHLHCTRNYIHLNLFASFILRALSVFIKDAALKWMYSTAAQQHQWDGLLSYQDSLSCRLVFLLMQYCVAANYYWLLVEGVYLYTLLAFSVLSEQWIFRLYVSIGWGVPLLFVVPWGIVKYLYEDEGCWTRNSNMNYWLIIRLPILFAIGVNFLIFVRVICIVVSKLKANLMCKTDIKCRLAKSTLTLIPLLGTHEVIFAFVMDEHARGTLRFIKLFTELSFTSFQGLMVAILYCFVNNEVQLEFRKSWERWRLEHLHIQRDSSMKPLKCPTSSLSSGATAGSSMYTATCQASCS
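Constitutively active GLP-1R drives a cAMP-responsive luciferase in stably transfected HEK293 cells; test compounds are added after overnight (12 h) attachment and left 24 hr, and signal loss in luminescence marks inhibition.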
ALOX12 inh: Primary qHTS assay for inhibitors of human arachidonate 12S-lipoxygenase (ALOX12): Round 2; Polyunsaturated fatty acid lipoxygenase ALOX12 (Homo sapiens), P18054; purified 12hLO, xylenol orange hydroperoxide absorbance; Potency, µM (doses to about 108 µM), for inactives: top-dose activity change, negative = inhibition, usual class: inhibitors; hit rate 1.1% among 580,000; AID 1671190, 2021; further: on the % scale 0 is the no-effect control and ±100 the full control effect
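Purified human 12hLO at 150 nM in 25 mM Hepes, 0.01% Triton X-100, pH 7.0, preincubated 15 min at room temperature with compound. Reaction started with 40 uM arachidonic acid, 30 min at room temperature. Hydroperoxide measured by Fe-xylenol orange, 573/405 nm absorbance ratio.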
GLP1R ag: qHTS of GLP-1 Receptor Agonists | Glucagon-like peptide 1 receptor (Homo sapiens), P43220 | HEK293 GLP-1R CRE-luciferase, luminescence, 4-6 h; cells express a hypersensitive GLP-1R form | Potency, µM (top dose mostly 45.6 µM), without a hit: at the top dose activation, usual class: activators | hit rate 0.007% among 380,000 | AID 624172, 2012; further: % of control where 0% means no effect
* hit, by the source's call; i = inactive; ? = inconclusive; / = no result given; ! = not confirmed by another sample; [ ] = remark or other dose. Most compounds without a hit are left out; they make up all but 2.3% or so of the library. The call rests on the fitted dose curve; in most records, active means well fitted curve in the direction sought with a large enough effect; inconclusive means small, poorly fitted or top-dose-only effect, or another doubt; inactive means no such curve, though single readings can be large; an effect the other way counts as inactive or inconclusive. Potency means the concentration at half of the fitted maximal effect.

SMILES	PTHR1 agonist	GRP78 ERSR act	GLS inhibitor	GLP-1R inv ag	ALOX12 inh	GLP1R ag
COc1ccc(-c2c(C(F)(F)F)[nH]n3c(=O)cc(-c4ccccc4)nc23)cc1	-36%	6%	1%	-21%	11µM*	-1%
Cc1ccc(CNC(=O)Cn2cc(C#N)c3ccccc32)cc1	/	/	/	/	-24%	/
Cc1ccc(Sc2ncccc2COC(=O)Nc2ccccc2)cc1	-46%[57.5 µM]	1%	14%	7.9µM*	-2%	0%
O=C(c1ccccc1F)N1CCC2(CC1)COc1ccccc1CN2	/	/	/	/	28%[176 µM]	/
Cc1ccc(CCNC(=O)c2c(C)nn(-c3ccc(F)cc3)c2-n2cccc2)cc1	-2%	-6%	7%	6.3µM*	-33%	25%
O=C(Cc1cccs1)N1CCC(Oc2ccccc2)C1 (configuration not stated)	/	/	/	/	50µM*	/
CC(=O)NNC(=S)NC(=O)C(c1ccccc1)c1ccccc1	i	-8%	26%	-25%	-22%	-3%
O=C1NCCCCCCN(C(=O)c2cccnc2)[C@H]2C[C@H](C(=O)N3CCc4ccccc4C3)C[C@@H]12	/	/	/	/	39%	/
CSc1nnc(C)c(/C=C/Nc2ccc(F)cc2F)n1	-3%	-4%	0%	91%	35µM*	21%
CCC(CO)NCc1sccc1C (configuration not stated)	i	0%	-17%	-4%	319%	8%
CCOC(=O)C1(Cc2cccc(OC)c2)CCN(Cc2cccc(O)c2)CC1	-8%	-3%	2%	11µM*	-10%	6%
CC(C)(C)C(=O)Nc1nc(-c2ccc3c(c2)OCO3)cs1	-39%	1%	-3%	10µM*	-2%	-4%
CN(Cc1cccs1)C(=O)c1cc2ccccc2[nH]1	/	/	/	/	25%	/
Cc1cc(Cl)ccc1NC(=O)NC1CCN(S(=O)(=O)c2ccc(F)cc2)CC1	-37%	-4%	3%	6.3µM*	-7%	-5%
CCn1c(-c2ccc3[nH]c(C)c(C)c3c2)n[nH]c1=S	-1%[57.5 µM]	0%	15%	11%	10µM*	11%
O=C(Nc1ccc(OC(F)(F)F)cc1)C(=O)c1c[nH]c2ccccc12	/	/	/	/	-4%	/
CCCOc1ccc(NC(=O)CC2C(=O)N(CC)C(=S)N2CCCN2CCN(Cc3ccccc3)CC2)cc1 (configuration not stated)	i	-7%	-5%	7.1µM*	?	-3%
CN(C)C(CNC(=O)c1cccc(S(=O)(=O)N2CCN(c3ccccc3)CC2)c1)c1ccccc1 (configuration not stated)	-33%	-3%	12%	?	3%	2%
O=C(c1cccc([N+](=O)[O-])c1)N1CCN(C/C=C/c2ccccc2)CC1	-24%	-2%	6%	-22%	?	11%
O=C(Cn1cnc2ccc(Br)cc2c1=O)N1CCCC1c1ccc2c(c1)OCCCO2 (configuration not stated)	/	/	/	/	-13%	/
Cc1ccc2[nH]cc(CCNC(=O)/C=C/c3cccc(F)c3)c2c1	/	/	/	/	-15%	/
Cn1c(Oc2ccc(-c3ccc(Br)cc3)cc2)c(C#N)c(=O)n(C)c1=O	/	/	/	/	13µM*	/
O=C(C1CC1)N(Cc1ccc2c(c1)CN(S(=O)(=O)c1ccc(F)c(F)c1)CCO2)c1ccccc1	/	/	/	/	0%	/
Cc1ccc(-c2ccc(C(=O)Nc3ccccc3)o2)c2ccccc12	-54%	3%	-13%	?	-18%	-5%
CC1(C)CC[C@]2(C(=O)O[C@@H]3OC(CO)[C@@H](O)[C@H](O)[C@H]3O)CC[C@]3(C)C(=CCC4[C@@]5(C)CC[C@H](O[C@@H]6OC(C(=O)O)[C@@H](O)[C@H](O)[C@H]6O)C(C)(C)C5CC[C@]43C)[C@@H]2C1 (some centres not stated)	i	-5%	?	8%	1%	-3%
